Drawing on PubChem BioAssay, this text covers growth inhibition for 13 compounds.

SMILES strings stand for the structures. A number with no mark means an inactive call. Active and inactive are the calls of the source.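 Rule for the calls: active = growth inhibition above 50% at the single 2 µM test dose, taken to imply half-maximal potency below 2 µM; inactive = the rest.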

This test is described as follows: antimalarial activity against Dd2 strain (AID 2302).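 Note: 0% = DMSO untreated growth and 100% = chloroquine plus artemisinin killed control.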 To be noted: P. falciparum Dd2 in RBCs, LDH growth readout, 72 h; at 2 µM; stronger effect = higher value.
For `Cc1cc(N(C)CCCN(C)C)nc(Nc2ccc(Br)cc2)n1`, the growth inhibition was 84% (active). With `Cc1noc(C)c1-c1cccc(CNCc2cccc(-c3ccc(-c4nc5ccc(C(F)(F)F)cc5[nH]4)s3)c2)c1` the figure was 95% (active). With `CN(C(=O)C1(c2ccc(Cl)cc2)CC1)C1CCN(CCCCCNC(=O)/C=C/c2ccc(Cl)c(Cl)c2)CC1` the figure was 0%; with `Cc1cc(N[C@@H](CC(C)C)C(=O)Nc2ccccc2)nc(NCC2CCCCC2)n1`, 95% (active); with `Nc1c2c(nc3ccc(NC(=O)CCCCCCc4ccccc4)cc13)CCCC2`, 90% (active).

Take `O=C(/C=C/c1ccccc1Cl)NC1CCC(CN2CCC(c3c[nH]c4ccncc34)CC2)CC1` (stereo not drawn): the growth inhibition was 100% (active). Consider `Cc1ccc(Cn2nc(Cl)c(N3CCCNCC3)cc2=O)cc1NC(=O)Nc1ccc(-c2ccccc2)cc1`, for which the growth inhibition is 55% (active).

As for `COc1c(C2CCN(CCCCNC(=O)c3ccc(NC(=O)c4ccc(C#N)cc4)cc3)CC2)ccc2c1CCCC2`, the growth inhibition was 100% (active). With `O=S(=O)(NCCN1CCCC1)c1ccc(-c2ccc(CNCc3ccc(F)cc3)cc2)s1`, the growth inhibition is 44%. Regarding `CCN(c1ccccc1)S(=O)(=O)c1ccc(OC)c(NC(=O)c2cccc(C(F)(F)F)c2)c1`, the growth inhibition is 70% (active). Under `O=C(Nc1cccc(C(F)(F)F)c1)c1ccc(S(=O)(=O)NCC2CCN(CC3CCCCC3)CC2)cc1` stands 49%; under `Cc1cc(N(C)C2CCN(CC3CCCCC3)C2)nc(Nc2ccc(Br)cc2)n1` (stereo not drawn), 38%. Under `CC(=O)Nc1ccc(OCCCCN(Cc2ccccc2C(F)(F)F)c2ccc(C#N)c(C(F)(F)F)c2)cc1` stands 47%.
